# Test results published in PubChem BioAssay (NCI).
# About 83,000 compounds went through this panel and 20% of them were active in at least one assay; those are over-represented in the sample as a whole.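 Step 1: grow cells in 96-well plates. Step 2: add test compound at a single concentration. Step 3: incubate 48 h. Step 4: record percent growth.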 Unmarked numbers belong to inactive results. Calls of active or inactive are those of the source. How the source made its calls: active means growth percent below 10; inactive means the rest.
# Tests used:
# Test in all cases: NCI-60 one-dose screen, 48 h (100 = growth as untreated, 0 = no growth, -100 = all killed)
# Details in all cases: 10 µM unless noted
# T-47D breast = system: T-47D breast
# BT-549 breast = system: BT-549 breast
# MDA-MB-435 melanoma = system: MDA-MB-435 melanoma
# SW-620 colon = system: SW-620 colon
# MCF7 breast = system: MCF7 breast
# HCT-116 colon = system: HCT-116 colon
# HCC-2998 colon = system: HCC-2998 colon
# KM12 colon = system: KM12 colon
SMILES,growth (T-47D breast),growth (BT-549 breast),growth (MDA-MB-435 melanoma),growth (SW-620 colon),growth (MCF7 breast),growth (HCT-116 colon),growth (HCC-2998 colon),growth (KM12 colon)
O=S(=O)(NCCCNc1cc(-c2cn(-c3ccccc3)nc2-c2cccc(O)c2)ccn1)c1ccc(F)cc1,14.8%,40.6%,38.9%,30.1%,27.2%,23%,-34.8% (active),24.2%
c1ccc2[nH]c(-c3ccc(Nc4nc(N5CCCCC5)nc(N5CCOCC5)n4)cc3)nc2c1,23.4%,23.1%,-27.3% (active),5.3% (active),3.49% (active),9.65% (active),-1.07% (active),14.3%
CN1CCN(c2nc(-c3cccc4ccccc34)nc3sc4c(c23)CCCCCC4)CC1,67.2%,91.9%,93.3%,83.8%,68.2%,67.9%,95.8%,98.8%
NS(=O)(=O)c1ccc(CCNC(=O)/C=C/c2ccc(Cl)cc2)cc1,90.7%,108%,95.6%,102%,92.5%,100%,116%,98.6%
COc1ccc(-c2n[nH]nc2-c2cc3ccccc3s2)cc1O,43.8%,24.1%,-32.9% (active),26.6%,19.7%,18.2%,29.2%,22.7%
COc1ccc(-c2cc(=O)oc3ccc(Cl)cc23)cc1F,50.5%,18.9%,-21.1% (active),23.5%,17.4%,5.47% (active),19.6%,11.2%
COc1cccc(-c2nn(-c3ccccc3)cc2-c2ccnc(NCCCNS(=O)(=O)c3ccc(Br)cc3)c2)c1,18.5%,73%,54.3%,69.7%,29.6%,40.8%,46%,44.1%
CC(=O)c1c(C)[nH]c(-c2nc3ccc(N4CCN(C)CC4)cc3[nH]2)c1-c1ccc2c(c1)OCCO2,37.7%,63%,34.9%,59.7%,10.5%,32.1%,45%,48.9%
Cn1cc(-c2csc(-c3cn(C(=O)OC(C)(C)C)c4ccc(Br)cc34)n2)c2cccnc21,74.3%,103%,102%,90.4%,81.5%,67.4%,101%,101%
CCSc1ncnc2c1ncn2C1OC(CO)C(O)C1O (stereo not drawn),29.1%,49%,24%,28.4%,19.2%,12%,8.16% (active),11.8%
Cn1cc(-c2nc(-c3c[nH]c4ncccc34)cs2)c2cc(F)ccc21,24.3%,58%,0.641% (active),31.8%,7.84% (active),20.3%,20.5%,-12.7% (active)
CC1(n2nnnc2N2CCCN(c3ncccc3N)CC2)CCC1,101%,99.4%,99.5%,104%,95.5%,84.1%,108%,102%
Cn1cnc2c1c(=O)n(CCC(=O)Nc1ccc(F)cc1)c(=O)n2C,89.7%,91.1%,108%,107%,101%,86.5%,108%,102%
C#CCN=C[C@]12CC[C@@H](C(=C)C)[C@@H]1[C@H]1CC[C@@H]3[C@@]4(C)CCC(=O)C(C)(C)[C@@H]4CC[C@@]3(C)[C@]1(C)CC2,37%,48.3%,72.4%,65.3%,42.5%,26.8%,78.1%,61%
COc1ccc(-c2cc(/C=C/C(=O)c3ccc(N)cc3)[nH]n2)cc1,21%,9.81% (active),14.7%,-38.1% (active),18.4%,8.45% (active),35.4%,3.29% (active)
CN1CCN(CCOc2ccc(-c3cnc4c(-c5cccc(F)c5)cnn4c3)cc2)CC1,56.9%,92.8%,-47.8% (active),-28.7% (active),37.4%,23.9%,63.2%,11.4%

SMILES,growth (T-47D breast),growth (BT-549 breast),growth (MDA-MB-435 melanoma),growth (SW-620 colon),growth (MCF7 breast),growth (HCT-116 colon),growth (HCC-2998 colon),growth (KM12 colon)
CCC(=O)c1c(C)[nH]c(C)c1C,104%,94%,95.1%,52.3%,61.1%,47.2%,114%,102%
CN(C)CCCC1(c2ccc(F)cc2)OCc2cc(-c3ccc(C(F)(F)F)nc3)ccc21 (stereo not drawn),66.5%,94.7%,67.9%,83.5%,56.7%,58.4%,31.8%,80.2%
Cn1nc(-c2ccccc2)c2c(-c3ccccc3)onc2c1=O,26.8%,47.4%,-1.78% (active),28.9%,23.6%,42.5%,74.5%,33.7%
Cc1cccc(C)c1NC(=O)CSC(=S)N1CCN(CCOCCO)CC1,103%,102%,108%,104%,98.1%,108%,97.6%,98.5%
COc1cnc2c(c1)C(=O)c1c-2n(CCCNC(C)C)c(=O)c2cc([N+](=O)[O-])ccc12,-24.9% (active),-63.1% (active),-95.8% (active),-38.8% (active),-47.4% (active),-51% (active),-83.4% (active),-39.8% (active)
COc1ccc(-c2nc(SCC(=O)Nc3ccc(C(C)=O)cc3)[nH]c(=O)c2C#N)cc1,89.4%,82.2%,111%,112%,97.5%,76.3%,105%,101%
N#CC1=C(N)Oc2ccc3ccccc3c2C1c1ccccc1Cl (stereo not drawn),38%,31.7%,-8.55% (active),30.6%,18.1%,18.3%,76%,36%
COc1cccc(-c2nn(-c3ccccc3)cc2-c2ccnc(NCCCNS(=O)(=O)c3ccccc3)c2)c1,-4.99% (active),35.7%,37.4%,46.5%,18.2%,25.7%,19.7%,29.6%
Cc1cc(C)n(Cc2cc(C(C)(C)C)cc(C(C)(C)C)c2)c(=O)c1C#N,79.3%,88.5%,102%,101%,88.4%,79.3%,116%,97.5%
Cc1cc(N(CCNc2ccnc3cc(Cl)ccc23)Cc2ccco2)nc(Cl)n1,-69.1% (active),-78% (active),30.1%,-35.6% (active),-29.7% (active),-96.8% (active),62.2%,26.5%
Cn1cc(-c2csc(-c3cn(CCN)c4ccccc34)n2)c2cccnc21,20%,59.6%,16.6%,44.2%,16.7%,36.9%,65.3%,46.3%
COc1ccc(C2(Cl)c3ccccc3N(c3ccccc3)c3ccccc32)cc1,5.67% (active),11.3%,-60.9% (active),0.491% (active),-6.13% (active),-37.7% (active),-15.6% (active),6.64% (active)
C=C(C)[C@@H]1CC[C@]2(C=O)CC[C@]3(C)[C@H](CC[C@@H]4[C@@]5(C)C/C(=C/c6cccnc6)C(=O)C(C)(C)[C@@H]5CC[C@]43C)[C@@H]12,31.9%,75.6%,95.3%,76.2%,40.5%,43.8%,99%,78.3%
CCN(CC)C(=O)CCCCCn1c2ccccc2c2c3c(c4c5ccccc5[nH]c4c21)C(=O)N(O)C3=O,28.2%,56.8%,25.3%,70.1%,18.5%,37.8%,44%,30.8%
Cn1cc(-c2csc(-c3cn(CCN)c4ccc(Br)cc34)n2)c2cccnc21,45.5%,93.2%,91.1%,21.1%,20.9%,58.7%,97.9%,71.8%
